Mcl-1 Bim block = disrupts Bim peptide binding to human Mcl-1; Q07820; Bead-based flow cytometry, Bim peptide-Mcl-1 binding; inhibition, % at 10 µM; 190,000 tested, 0.1% active; AID 1009; in the data active means inhibition above about 40%;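 further: 0% = no compound tracer wells and 100% = peptide blocker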
Target sequence (Q07820 whole entry, looked up): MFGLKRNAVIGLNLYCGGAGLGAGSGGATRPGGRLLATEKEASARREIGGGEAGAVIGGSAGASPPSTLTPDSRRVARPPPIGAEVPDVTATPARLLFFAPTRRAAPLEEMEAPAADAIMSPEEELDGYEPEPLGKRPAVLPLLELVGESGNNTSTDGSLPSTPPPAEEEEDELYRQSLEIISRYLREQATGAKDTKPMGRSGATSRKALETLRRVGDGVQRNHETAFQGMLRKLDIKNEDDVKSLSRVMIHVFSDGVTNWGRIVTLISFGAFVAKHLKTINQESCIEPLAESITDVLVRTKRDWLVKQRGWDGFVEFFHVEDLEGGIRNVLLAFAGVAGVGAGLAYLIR
Mcl1 Bid PPI = Mcl-1/Bid interaction inhibition. Q07820. TR-FRET Mcl-1/Bid-Dy647 peptide binding, 1536-well. inhibition, % at 21.7 µM. 220,000 tested, 0.97% active. AID 1021;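 active means compounds that cut the binding signal by more than half at the single screening dose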;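 further: His-tagged Mcl-1 with europium anti-His antibody binding Bid BH3 peptide; 0% = Mcl-1 plus peptide wells and 100% = peptide-only wells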
MCL1 BIM primary = MCL1-BIM-BH3 interaction inhibition (human); inhibition, % at 10.9 µM; 320,000 tested, 0.68% active; Q07820; GST-MCL1 / FITC-Bim-BH3 fluorescence polarization;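 active means inhibition above the mean inhibition of all tested compounds plus 3 SD, set per campaign, cut at about 40% in these data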;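 further: 0% = DMSO wells and 100% = unlabeled Bim-BH3 peptide control; higher means more loss of mP so more displacement of Bim peptide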
BCLXL inh = Bcl-xL (human) inhibition; GST-Bcl-xL / FITC-Bim BH3 peptide fluorescence polarization; inhibition, % at 10.9 µM; 320,000 tested, 0.7% active; AID 2129;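 active means inhibition above the mean of all tested compounds plus 3 SD, cutoff set per campaign, cut at about 30% in these data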;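 further: 0% = DMSO wells and 100% = unlabeled Bim-BH3 peptide competitor; inhibitors lower millipolarization by displacing the labeled peptide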
Target sequence (Q07817 whole entry, looked up): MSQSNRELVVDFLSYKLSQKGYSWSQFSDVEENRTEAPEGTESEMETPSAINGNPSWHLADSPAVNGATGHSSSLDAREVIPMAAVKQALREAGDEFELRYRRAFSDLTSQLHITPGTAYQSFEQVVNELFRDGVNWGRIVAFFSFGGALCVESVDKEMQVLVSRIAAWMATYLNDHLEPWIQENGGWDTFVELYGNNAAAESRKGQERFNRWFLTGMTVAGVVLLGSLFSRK
GLD-1 TGE inh = GLD-1-TGE RNA interaction inhibition (C. elegans); inhibition, % at 5.96 µM; purified GLD-1 + fluorescein TGE RNA, fluorescence polarization; AID 2280; 320,000 tested, 0.44% active;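 active means percent inhibition above a per-plate cutoff, the plate mean of test compounds plus 3 SD, cut at about 30% in these data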;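 further: 0% = DMSO wells with GLD-1 and probe and 100% = wells lacking GLD-1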
Mcl1 Noxa PPI = disrupts binding of human Mcl-1 to Noxa peptide | inhibition, % at 21.7 µM | Q07820 | 220,000 tested, 1.5% active | TR-FRET Mcl-1/Noxa peptide binding, 2 h;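 active means compounds that cut the protein-peptide binding signal by more than 50% relative to plate controls in a single-dose test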;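 further: His-tagged Mcl-1 with rhodamine Noxa BH3 peptide and terbium anti-His antibody; 0% = Mcl-1 plus Noxa peptide wells and 100% = peptide-only wells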
An asterisk follows results filed as active; . = no result shown. In the library only some 2.3% were active in any assay of this set; here they are far more common.

SMILES	Mcl-1 Bim block	Mcl1 Bid PPI	MCL1 BIM primary	BCLXL inh	GLD-1 TGE inh	Mcl1 Noxa PPI
CC(CCC(=O)Nc1nncs1)C(=O)O (stereo unspecified)	0	86*	-3	0	-2	33
O=C(/C=C/c1cccnc1)c1ccc(O)cc1	.	-49	19	7	1	85*
COc1cccc(C2=Nc3cccc4cccc(c34)N2)c1	-5	10	19	14	8	57*
Cc1ccc2nc(/C(C#N)=C\c3ccc(N4CCCCC4)c([N+](=O)[O-])c3)[nH]c2c1	0	14	-11	-4	-15	58*
CCOc1ccc(NC(=O)C(c2ccccn2)N(C(=O)CCl)c2ccc(OCC)cc2)cc1 (stereo unspecified)	-4	-20	6	16	9	4
Cn1c(O)c(C2=c3ccccc3=NC2=O)[nH]c1=S	2	-39	26	12	3	23
COc1ccc(CN2C(=O)Cc3c2nc(N)c2c(N)nc(N4CCOCC4)c(C#N)c32)cc1	.	-107	47*	38*	12	36
O=C(Nc1ccc(F)cc1)N1CCC(c2nc3c(nnn3Cc3ccccc3Cl)c(=O)[nH]2)CC1	-4	-11	3	2	13	-9
NC(=O)c1cccnc1Nc1cccc([N+](=O)[O-])c1	-1	-10	-7	3	3	9
Cc1cccc(-c2cc(C(=O)NCCCn3ccnc3)c3ccccc3n2)c1	-2	-27	.	.	.	5
CCn1c(CCNC(=O)c2ccc(OC)cc2)nnc1SCc1ccc(Cl)c(Cl)c1	0	-10	8	6	6	20
CC(=O)c1ccc2c3c(cccc13)C(=O)N(c1c(C)nn(C)c1C)C2=O	4	-44	-19	11	8	14
CN(C)c1ccc(N2CC(C)(C)C2=O)cc1	-3	-46	8	3	14	63*
COC(=O)c1ccc(-c2nc3cc(Cl)c(N)cc3s2)cc1	0	91*	1	0	-3	0
c1coc(C2=Nc3cccc4cccc(c34)N2)c1	8	-58	24	14	9	33
COc1ccc(CNC(=O)CS(=O)Cc2nc(-c3ccc(OC)c(OC)c3)oc2C)cc1 (stereo unspecified)	.	.	4	5	1	.
COc1cc(CNc2ccc3[nH]c(=O)[nH]c3c2)cc(Cl)c1OCC(=O)NC(C)(C)C	3	-14	16	10	-1	59*
Cc1cc(C(=O)OCC(=O)NC(C)C)c2ccccc2n1	.	-9	5	6	-14	8
COc1ccc(-c2nc3ccccc3nc2-c2ccc(OC)cc2)cc1	.	.	5	4	3	.
CC(C)(C)c1nnc(NC(=O)NS(=O)(=O)c2ccccc2)s1	0	-3	-2	5	4	8
CCc1nc2ccc(C(=O)NCCc3ccco3)cc2nc1CC	.	.	-2	7	1	.
O=C(NC1CCN(Cc2ccccc2)CC1)C12CC3CC(CC(C3)C1)C2	-3	6	2	-1	9	13
COc1ccc(NC(=O)c2ccco2)cc1NC(=O)c1c(OC)cccc1OC	.	.	-6	1	0	.
Cc1cc(/C=C2\SC(=S)NC2=O)c(C)n1-c1cccc(O)c1	.	-41	-79	-42	-70	53*
Clc1cccc(Cl)c1CNc1ccc(N2CCCC2)cc1	16	-71	17	9	-6	67*
SMILES	Mcl-1 Bim block	Mcl1 Bid PPI	MCL1 BIM primary	BCLXL inh	GLD-1 TGE inh	Mcl1 Noxa PPI
COc1ccc2oc(/C=C/N(C)C)c(C(=O)c3ccc(Cl)cc3)c2c1	0	-19	-17	-9	0	.
CCN(CC)c1ccc(/C=C(\C#N)C(=O)c2ccc(Br)cc2)cc1	.	-11	45*	52*	63*	-15
CNc1ccc(/C=C(\C#N)c2ccccn2)cc1[N+](=O)[O-]	-1	39	40*	37*	15	64*
CCOc1ccc(N2C(=O)CSC2c2ccncc2)cc1 (stereo unspecified)	-1	1	4	1	4	-6
CCN(c1ccc(NC(=O)COC(=O)c2ccc(C)s2)cc1)C(C)C	-1	-8	-6	-3	4	63*
COC(=O)c1ccc(OC(=O)CCN2C(=O)C3C4c5ccccc5C(c5ccccc54)C3C2=O)cc1 (stereo unspecified)	-10	52*	1	4	8	10
Cc1ccc(C(=O)O)cc1NC(=O)Nc1cccc2ccccc12	.	.	3	-2	5	.
CCSc1nc2ccccc2n1C(=O)/C=C\c1ccc(OC)c(OC)c1	-2	-25	1	6	-5	62*
O=C(c1ccc(S(=O)(=O)Nc2ccccc2Cl)cc1)N1CCOCC1	.	.	7	8	8	.
COc1ccc(-c2csc(NC(=S)NC(=O)/C=C/c3ccco3)n2)cc1OC	-6	70*	-24	1	2	52*
Cc1cc(C(=O)NC(C)C2CCCO2)cs1 (stereo unspecified)	-3	-6	10	7	-4	-8
CC1=C/C(=C(/c2cc(C)c(O)c(Br)c2)c2ccccc2S(=O)(=O)O)C=C(Br)C1=O	.	.	43*	41*	19	.
CCCOc1ccc(C2C(C(=O)c3ccc(C)o3)=C(O)C(=O)N2Cc2cccnc2)cc1 (stereo unspecified)	-1	4	-1	4	3	2
O=c1c2c3nc4ccccc4nc3n(/N=C/c3ccncc3)c2ncn1-c1ccccc1	.	27	2	8	4	15
S=c1[nH]nc(-c2ccncc2)n1/N=C/c1cn(-c2ccccc2)nc1-c1ccc(Cl)cc1	.	-59	-3	-10	1	62*
CC(=O)Nc1nnc(SCc2ccc(F)cc2)s1	-1	-14	0	6	-1	11
Oc1ccccc1CNc1ccc(OC(F)(F)F)cc1	0	-78	-5	-2	3	57*
N#CC(C(=O)Nc1ccc(Cl)c(Cl)c1)=C1Nc2ccccc2N1	-3	53*	1	7	-1	73*
Cc1ccc2c(c1)c1ccc3c(c1n2C)C(=O)C=CC3=O	.	23	.	.	.	108*
O=C(C[n+]1ccc(-c2nnc3n2CCCCC3)cc1)c1ccc(Cl)cc1	.	-3	4	8	5	-14
Cc1ccc(C(=O)C2C(c3cccs3)NC(=O)NC2(O)C(F)(F)F)cc1 (stereo unspecified)	-3	63*	2	7	-1	12
CN1CCC(N(C)C(=O)CNC(=O)c2ccc(C(C)(C)C)cc2)CC1	-2	-5	6	3	5	58*
CCOc1ccc(/C=C/C(=O)Nc2ccc(N3CCOCC3)cc2)cc1	0	101*	-6	-5	3	-5
COC(=O)CCCC1=CC2=C(c3ccccc3)C(=O)C(C)(OC(=O)C3CCCC3)C(=O)C2=CN1C1CC1 (stereo unspecified)	.	-90	17	20	14	1
CN(C)S(=O)(=O)c1ccc(Cl)c(NC(=O)CSc2nnnn2-c2ccc(O)cc2)c1	-2	56*	.	.	.	22
Cc1ccnc(NC(c2ccncc2)c2c(C)[nH]c3ccccc23)c1 (stereo unspecified)	-4	51*	8	8	3	35
CC1(C)CC(=O)c2cnc3c(C#N)cnn3c2C1	1	53*	-2	6	9	18
CC1CCN(C(=O)CSc2nc(=O)n3cc(Cl)ccc3n2)CC1	.	.	5	4	-1	.
Cc1ccc(N=Nc2ccc(O)c3ncccc23)cc1C	2	-55	17	7	7	-28

Screens (PubChem)
